Measured values published in PubChem BioAssay (EPA / NIEHS).
Several values for one entry are separate records, joined by “and”; a condition that tells them apart may be missing. Equal values may be shown once. Some structures have more than one record in an assay (separate samples or runs), and their calls can disagree. Activity calls are given as the source filed them. The calls were made as follows: active = hit-call score of the fitted dose curve at least 0.9, where 1 is the maximum; inactive = score below 0.9.

read-out: Matrix Metallopeptidase 9 (MMP9), MMP9 (gene 4318); assay: BSK_BE3C_MMP9: BioMAP Diversity Plus: BE3C Assay for Matrix Metallopeptidase 9 (MMP9) Biomarker Activity (AID 2284283); details: primary human bronchial epithelial cells
Protocol: BSK_BE3C is a cell-based, multiplexed-readout assay that uses bronchial epithelial cell, a human lung primary cell, with measurements taken at 24 hours after chemical dosing in a 96-well plate.BSK_BE3C_MMP9 is an assay component measured in the BSK_BE3C assay. It measures MMP-9 antibody related to regulation of gene expression using ELISA technology.Data from the assay component BSK_BE3C_MMP9 was analyzed at the endpoint, BSK_BE3C_MMP9, in the positive analysis fitting direction relative to DMSO as the negative control and baseline of activity. Using a type of binding reporter, gain or loss-of-signal activity can be used to understand protein changes. To generalize the intended target to other relatable targets, this assay endpoint is annotated to the 'protease' intended target family, where the subfamily is 'matrix metalloproteinase'.
The levels of cell surface (or secreted, indicated by the prefix "s") biomarker endpoints were measured by ELISA. Overt cytotoxicity to cells in confluent adherent cultures (all systems other than the BT system) was assessed by measuring total protein levels using sulforhodamine B (SRB) staining in parallel cultures at the time of biomarker measurements, indicated as SRB endpoints. For proliferation assays for adherent cell types, individual cell types are cultured at sub-confluence and relative cell numbers quantified by SRB staining at time points optimized for each system (48 h: 3C and CASM3C systems; 72 h: BT and HDF3CGF systems; 96 h: SAg system). SRB was performed by staining cells with 0.1% SRB after fixation with 10% TCA and reading wells at 560 nm.Viability and proliferation of PBMC (T cells) was quantified by Alamar Blue reduction for the SAg and BT systems. For PBMC viability (referred to as PBMC Cytotoxicity within the assay endpoint names), cells were plated (75,000/well in a 96-well plate) and then chemical samples added for 1 h before addition of activators, SEB and TSST-1 (20 ng/mL final concentration each). Cells were incubated for 90 h. Then, Alamar Blue (20 uL/well) (Invitrogen, Cat DAL1100) was added for 6 h, and the plates were read with a fluorescence microplate reader at 546/580 nm (excitation/emission). For PBMC proliferation, cells were plated and activated as above but incubated for only 16 h prior to addition of Alamar Blue. Plates were read after 6 h.

AC50, active:
O=[N+]([O-])c1cc(S(=O)(=O)Nc2ccccc2)ccc1Nc1ccccc1 33.4 µM and 20 µM
COc1ccc(C(=O)c2ccccc2O)c(O)c1 10.2 µM and 17.3 µM
Cc1c(C(N)=O)cc([N+](=O)[O-])cc1[N+](=O)[O-] 15.4 µM
CN(C)Cc1cc(C(C)(C)C)c(O)c(C(C)(C)C)c1 10.7 µM
OC(C(F)(F)F)(C(F)(F)F)C(O)(C(F)(F)F)C(F)(F)F 30 µM

outcome, inactive:
Cc1c(C(N)=O)cc([N+](=O)[O-])cc1[N+](=O)[O-]
CC(C)C1OCCN1CCOC(=O)NCCCCCCNC(=O)OCCN1CCOC1C(C)C (centres undefined)
CN(C)Cc1cc(C(C)(C)C)c(O)c(C(C)(C)C)c1
CCCCC(CC)COC(=O)C=Cc1ccc(OC)cc1 (centres undefined)
COc1cc(CNC(=O)CCCC/C=C/C(C)C)ccc1O
C1CN(CCOCCN2CCOCC2)CCO1
COc1ccccc1Oc1c(NS(=O)(=O)c2ccc(C(C)(C)C)cc2)nc(-c2ncccn2)nc1OCCO
CC[N+](CC)(CC(=O)Nc1c(C)cccc1C)Cc1ccccc1 (tested in a mixture with another compound)
CCC[Si](OC(C)=O)(OC(C)=O)OC(C)=O
